Data on 40 molecules can be found in PubChem BioAssay (NCI).

About 79,000 compounds went through this panel and 15% of them were active in at least one assay; those are over-represented in the sample as a whole. A number with no mark means an inactive call. The source made the active and inactive calls. Rule as the data show it: active = growth inhibition above about 70%; inactive = the rest. Where a SMILES comes first, the peptide text is derived from it. [ ]: non-standard residue; d: D form. The star is where a group is joined. ξ: configuration not given here. X15 = COc1ccc(C(N*)c2ccc(OC)cc2)cc1; NMeF = CN[C@@H](Cc1ccccc1)C(=O)O; NMeD = CN[C@@H](CC(=O)O)C(=O)O; NMeV = CN[C@H](C(=O)O)C(C)C; ξNMeV = CNC(C(=O)O)C(C)C; Boc = CC(C)(C)OC(=O)*; ξNMeA = CNC(C)C(=O)O; ξV = CC(C)C(N)C(=O)O

The test is described as follows: NCI Yeast Anticancer Drug Screen. Data for the bub3 strain (AID 167). As to conditions: S. cerevisiae bub3 mutant strain, at 50.0 µM, active compounds read high. A digest of the protocol: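 Inhibition values come from growth of compound-treated mutant yeast normalised to vehicle-treated controls.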
`COCCOCOC(C)(C)[C@H](CCO)O[Si](c1ccccc1)(c1ccccc1)C(C)(C)C`: the growth inhibition is 91.4% (active).
As for `O=C(c1ccccc1)c1cccc2cccc(C(=O)c3ccccc3)c12`, the growth inhibition is 6.45%.
Consider `CN(C)C(=O)OC1CCCCC1`, for which the growth inhibition is -19.6%.
As to `COc1cc([N+](=O)[O-])ccc1N=Cc1cccs1`, the growth inhibition is 18.3%.
As to `CCCc1c(OC(=O)c2ccc([N+](=O)[O-])cc2)cccc1OC(=O)c1ccc([N+](=O)[O-])cc1`, the growth inhibition was -3.95%.
For `CN(/N=C/c1ccccc1)c1nnnn1-c1ccccc1`, the growth inhibition was 0.6%.
With `CC(C)OP(=O)(OC(C)C)C([CH2][Sn]([CH3])([CH3])[Cl])P(=O)(OC(C)C)OC(C)C`, the growth inhibition was -2.1%.
Turning to `Cc1cc(O)c(/C=N/c2nc(-c3ccc([N+](=O)[O-])cc3)cs2)c(=O)o1`, the growth inhibition was -7.7%.
Take `Cc1ccc(C)c2nc3c(C)ccc(C)c3cc12`: the growth inhibition was -0.45%.
As for `CC1(C)OS(=O)(=O)C=C1Br`, the growth inhibition is -8.4%.
With `CCN(CC)CCNC(=O)c1c(C)cc(C)cc1C` the figure was -1.95%; with `C(=N\c1oc(-c2ccccc2)c(-c2ccccc2)c1-c1ccccc1)/c1ccccc1`, 4.2%.
Regarding `CC(=O)C/C(C)=N\NC(=O)c1ccc([N+](=O)[O-])cc1`, the growth inhibition is 9.9%.
With `CC(C)OC(=O)Oc1ccc(Cl)cc1Cl` the figure was -9.95%; with `CCC(Cc1cnc2nc(N)nc(N)c2n1)c1ccc(C(=O)NC(CCC(=O)O)C(=O)O)cc1` (stereo not given), -22.8%.
In the case of `CCOc1cc(/C=C2/C=C(c3ccc(OC)cc3)OC2=O)ccc1O`, the growth inhibition is 2.75%.
For the molecule `COc1cccc2c1C(=O)c1c(O)c3c(c(O)c1C2=O)CC(O)(C(C)=O)CC3OC1CC(NC(=O)C(CCCCN)NC(=O)C(N)CCN)C(O)C(C)O1` (stereo not given), the growth inhibition was 15.9%.
As for `COc1ccc(C(NC(=O)C[C@@H](C(=O)N(C)C(C)C(=O)O)N(C)C(=O)[C@@H]2CCCN2C(=O)[C@H](C(C)C)N(C)C(=O)C(C(C)C)N(C)C(=O)[C@H](Cc2ccccc2)N(C)C(=O)C(NC(=O)OC(C)(C)C)C(C)C)c2ccc(OC)cc2)cc1` (stereo not given in full) (Boc-[ξV][NMeF][ξNMeV][NMeV]P[NMeD](X15)[ξNMeA]-OH), the growth inhibition was -6.25%.
As to `CCN(CC)c1cccc2c1C1(O)CCC3(CC21)OCCCCO3` (stereo not given), the growth inhibition was -45%.
With `C=CCOC(=O)/C=C\C(=O)OCC=C`, the growth inhibition was 9.1%.
To `O=C(CC1(O)C(=O)Nc2ccccc21)c1ccc(O)cc1O` (stereo not given) belongs 14.3%; to `O=C1NC=NC1c1ccccc1` (stereo not given), -3.65%; to `O=C(NO)Oc1cccc2ccccc12`, -3.3%.
For `NCC(O)COCc1ccccc1` (stereo not given), the growth inhibition was -1.6%.
Take `CCOC(=O)CCCN(c1sc(C)c(-c2ccccc2)c1C(=O)OCC)S(=O)(=O)c1ccc(C)cc1`: the growth inhibition is -3.75%.
To `O=C1OC(C(O)C(O)C(O)CO)C(O)C1O` (stereo not given) belongs 28.3%; to `COc1cc(/C=N/N=C(\N)NO)cc(OC)c1OC`, 1%.
In the case of `O=c1oc2c(Cl)cc(Cl)cc2cc1-c1nc2ccccc2[nH]1`, the growth inhibition is 14.1%.
For the molecule `Nc1nc(N)c(N=Nc2cc(Cl)c([N+](=O)[O-])cc2Cl)c(=O)[nH]1`, the growth inhibition was -1.35%.
For `CCCCSc1nc2ccc(N=Cc3ccccc3O)cc2s1`, the growth inhibition is -5.75%.
With `C(=N\c1nc2ccccc2s1)/c1cccs1` the figure was 3.45%; with `COC(=O)c1nc(N)nc(C(=O)OC)c1C(=O)c1ccc(Cl)c(Cl)c1`, 3.2%; with `[C-]#[N+]C1(c2ccccc2)C2CC3CC(C2)CC1C3` (stereo not given), -4.25%.
In the case of `Cc1ccc(S(=O)(=O)C/C(=N\Nc2ccc([N+](=O)[O-])cc2[N+](=O)[O-])c2ccccc2)cc1`, the growth inhibition is -0.25%.
To `Cc1ccc(NC(=O)c2ccc(Cl)cc2)cc1` belongs 0%.
With `COCCNC1CCC2(SCCS2)c2[nH]c3ccccc3c21` (stereo not given) the figure was -9%; with `C[N+](C)(C)CC(=O)NC(=O)N/N=C\C(CC#N)CN(Cc1ccccc1)Cc1ccccc1` (stereo not given), 2.35%; with `COc1cc2c(cc1C)C1=C(C)C(=O)OC1[C@@H](O)[C@@H]2C` (stereo not given in full), 18.9%.
Turning to `COC1=C(c2ccccc2)P(=O)(Cc2ccccc2)C(C)C1` (stereo not given), the growth inhibition is 48.3%.
For `COc1ccc(-c2cc(=O)c3c([nH]2)CCCC3)cc1`, the growth inhibition is -4.3%.
